Test results taken from PubChem BioAssay.
Inconclusive results are not listed. For some assays here: Entries with a potency or affinity are not part of this list. Calls of active or inactive are those of the source.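 How the source made its calls, unless noted: active means compounds lowering colon cancer cell viability after pretreatment blocking the GSK3B kinase; inactive means the rest.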

Experiments:
[1] = stimulators of insulin release from INS-1E, primary screen, cell-based, 5 mM glucose, NPC library (AID 1117329;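 active means compound raises insulin release from rat beta cells at 5 mM glucose, no numeric limit stated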); conditions: rat INS-1E insulin secretion, at 10 µM, stronger effect = higher value
[2] = growth inhibition of GSK3B-pretreated HCT116 cells – cell-based, CellTiter-Glo, 0.2 to 20 µM (AID 1117336); conditions: HCT116 viability after GSK3B inhibitor, at 20 µM, stronger effect = higher value
[3] = inhibition of endothelial tube formation, primary screen, imaging, VEGF stimulated, CD31 staining, tube area, NPC library (AID 1117340;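 active means compound that reduces growth-factor-driven endothelial tube area in a mixed cell culture, no cutoff stated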); conditions: VEGF-stimulated ADSC/ECFC co-culture, at 10 µM, stronger effect = higher value
[4] = glucagon-like peptide 1 release enhancers, primary assay, NCI-H716 cell line, NPC library (AID 1117341;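 active means compound raises GLP1 secretion from the human gut endocrine cells, with no numeric limit stated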); conditions: NCI-H716 cells, at 10 µM, stronger effect = higher value
[5] = HCT116 colon cancer cell growth inhibition, primary screen, CellTiter-Glo luminescence, NPC library (AID 1117342;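 active means compounds that lower survival of HCT116 colon cancer cells in the luminescence readout, no numeric limit stated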); conditions: at 20 µM (top of the series)
[6] = CellTiter-Glo luminescent readout of SW480 viability loss, NPC library primary (AID 1117343;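 active means compounds that lower viability of the colon cancer cells in the luminescence readout, with no numeric limit stated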); conditions: CellTiter-Glo luminescence; at 20 µM (top of the series)
[7] = decreased DLD-1 cellular survival, CellTiter-Glo luminescent readout, NPC compound collection, primary HTS (AID 1117346;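 active means compounds that lower survival of DLD-1 colon cancer cells in the luminescence readout, no cutoff given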); conditions: DLD-1 viability, CellTiter-Glo luminescence; at 20 µM (top of the series)
[8] = target: Calcium-dependent protein kinase 1 (Plasmodium falciparum (isolate 3D7)) (UniProt P62344); assay: PfCDPK1 kinase inhibitors, biochemical, TCAMS library (AID 1159585; cut-off not given, nearly all actives have IC50 up to about 0.98 µM;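 further: inhibitors leave more ATP so luminescence rises with inhibition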); conditions: recombinant PfCDPK1, Kinase-Glo ATP depletion luminescence
Chain of Calcium-dependent protein kinase 1 (Plasmodium falciparum (isolate 3D7)) (P62344 whole entry, looked up): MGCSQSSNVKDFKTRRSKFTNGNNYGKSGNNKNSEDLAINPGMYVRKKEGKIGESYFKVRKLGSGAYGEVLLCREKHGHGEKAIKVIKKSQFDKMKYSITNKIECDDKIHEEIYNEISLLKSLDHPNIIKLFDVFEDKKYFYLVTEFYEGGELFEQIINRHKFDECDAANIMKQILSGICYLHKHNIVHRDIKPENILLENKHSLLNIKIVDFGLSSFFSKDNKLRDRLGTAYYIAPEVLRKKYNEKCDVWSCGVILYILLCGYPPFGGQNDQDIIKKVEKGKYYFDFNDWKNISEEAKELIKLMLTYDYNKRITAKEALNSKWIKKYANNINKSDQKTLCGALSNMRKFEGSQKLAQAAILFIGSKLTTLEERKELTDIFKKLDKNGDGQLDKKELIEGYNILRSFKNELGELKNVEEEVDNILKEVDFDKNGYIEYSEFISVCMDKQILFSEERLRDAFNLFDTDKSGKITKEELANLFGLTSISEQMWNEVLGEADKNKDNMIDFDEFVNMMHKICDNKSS

[9] = target: Plasmodium falciparum protein kinase 6 (PK6, PF3D7_1337100) (UniProt Q8IDW1); assay: PfPK6 kinase inhibitors, biochemical, TCAMS library (AID 1159586; call rule not given here); conditions: recombinant PfPK6, Kinase-Glo ATP depletion luminescence
Chain of Plasmodium falciparum protein kinase 6 (PK6, PF3D7_1337100) (Q8IDW1 1-305): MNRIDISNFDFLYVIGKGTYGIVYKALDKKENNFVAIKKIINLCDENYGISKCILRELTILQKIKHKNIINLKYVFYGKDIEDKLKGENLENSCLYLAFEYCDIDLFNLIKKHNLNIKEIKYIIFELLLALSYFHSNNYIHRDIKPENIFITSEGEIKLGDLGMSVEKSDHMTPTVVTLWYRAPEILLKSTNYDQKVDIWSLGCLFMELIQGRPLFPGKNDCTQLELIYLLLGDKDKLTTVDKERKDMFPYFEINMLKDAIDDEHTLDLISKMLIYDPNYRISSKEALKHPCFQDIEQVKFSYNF

[10] = target: Protein kinase 7 (PK7), Plasmodium falciparum 3D7 (PF3D7_0213400) (UniProt Q7YTF7); assay: inhibition of Plasmodium PK7 catalytic activity – biochemical, TCAMS antimalarial set, Kinase-Glo luminescence (AID 1159587; call rule not given here); conditions: recombinant PfPK7, Kinase-Glo ATP depletion luminescence
Chain of Protein kinase 7 (PK7), Plasmodium falciparum 3D7 (PF3D7_0213400) (Q7YTF7 1-343): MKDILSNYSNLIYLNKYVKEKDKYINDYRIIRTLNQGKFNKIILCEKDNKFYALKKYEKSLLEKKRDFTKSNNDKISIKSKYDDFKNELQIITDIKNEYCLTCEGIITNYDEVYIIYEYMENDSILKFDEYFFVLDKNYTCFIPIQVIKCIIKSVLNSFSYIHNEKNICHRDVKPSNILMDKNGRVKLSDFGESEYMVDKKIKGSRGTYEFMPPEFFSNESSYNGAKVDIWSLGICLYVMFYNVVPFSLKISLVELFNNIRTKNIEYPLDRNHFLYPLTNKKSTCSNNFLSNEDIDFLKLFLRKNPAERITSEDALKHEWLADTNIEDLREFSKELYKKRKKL

[11] = target: Calcium-dependent protein kinase 4 (Plasmodium falciparum (isolate 3D7)) (UniProt Q8IBS5); assay: PfCDPK4 kinase inhibitors, biochemical, TCAMS library (AID 1159588; cut-off not given, nearly all actives have IC50 up to about 0.91 µM); conditions: recombinant PfCDPK4, Kinase-Glo ATP depletion luminescence
Chain of Calcium-dependent protein kinase 4 (Plasmodium falciparum (isolate 3D7)) (Q8IBS5 whole entry, looked up): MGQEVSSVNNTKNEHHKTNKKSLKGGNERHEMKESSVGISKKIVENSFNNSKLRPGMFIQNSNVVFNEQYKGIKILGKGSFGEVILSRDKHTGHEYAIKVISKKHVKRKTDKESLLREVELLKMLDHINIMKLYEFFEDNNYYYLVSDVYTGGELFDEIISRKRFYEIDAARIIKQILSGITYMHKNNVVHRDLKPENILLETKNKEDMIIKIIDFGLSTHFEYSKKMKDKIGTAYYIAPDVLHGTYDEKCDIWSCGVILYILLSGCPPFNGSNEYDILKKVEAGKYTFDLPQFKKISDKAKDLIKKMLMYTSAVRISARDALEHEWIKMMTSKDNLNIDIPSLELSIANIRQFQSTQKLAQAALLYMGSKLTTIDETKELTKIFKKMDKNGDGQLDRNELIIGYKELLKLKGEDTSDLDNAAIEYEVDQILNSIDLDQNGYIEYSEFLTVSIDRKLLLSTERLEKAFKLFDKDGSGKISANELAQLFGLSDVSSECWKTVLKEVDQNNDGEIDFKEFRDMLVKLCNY

[12] = modulation of C. elegans fzo-1 (AID 1259413; call rule not given here;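 further: fzo-1 mutant C. elegans worms in liquid wells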); conditions: C. elegans fzo-1 modulator screen, mean read-out; stronger effect = higher value
[13] = test system: Aerobactin synthetase IucA (Klebsiella pneumoniae); assay: IucA aerobactin synthetase inhibitors, biochemical, Tocris library, absorbance (AID 1345561; call rule not given here;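 further: 100% = enzyme without compound and 0% = no enzyme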); conditions: purified IucA enzyme assay, absorbance (OD) read-out; stronger effect = lower value;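 tested at 8 µM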
[14] = growth inhibition of DIPG glioma cells, dose response, cell-based, SU-DIPG-XIII, MIPE4.0, CellTiter-Glo, qHTS (AID 1347061; cut-off not given, nearly all actives have AC50 up to about 37 µM;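 further: cells exposed to compound for 48 hours before readout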); conditions: SU-DIPG-XIII viability, CellTiter-Glo ATP luminescence
[15] = target: 6-phosphogluconate dehydrogenase, decarboxylating (Homo sapiens) (UniProt P52209); assay: 6PGD enzyme inhibitors, primary screen, biochemical, human, recombinant enzyme, NADPH absorbance (AID 1159550;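 active means at least 20% inhibition of 6-phosphogluconate dehydrogenase activity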); conditions: recombinant 6PGD, NADPH absorbance 341 nm; at 10 µM; stronger effect = higher value
Chain of 6-phosphogluconate dehydrogenase, decarboxylating (Homo sapiens) (P52209 whole entry, looked up): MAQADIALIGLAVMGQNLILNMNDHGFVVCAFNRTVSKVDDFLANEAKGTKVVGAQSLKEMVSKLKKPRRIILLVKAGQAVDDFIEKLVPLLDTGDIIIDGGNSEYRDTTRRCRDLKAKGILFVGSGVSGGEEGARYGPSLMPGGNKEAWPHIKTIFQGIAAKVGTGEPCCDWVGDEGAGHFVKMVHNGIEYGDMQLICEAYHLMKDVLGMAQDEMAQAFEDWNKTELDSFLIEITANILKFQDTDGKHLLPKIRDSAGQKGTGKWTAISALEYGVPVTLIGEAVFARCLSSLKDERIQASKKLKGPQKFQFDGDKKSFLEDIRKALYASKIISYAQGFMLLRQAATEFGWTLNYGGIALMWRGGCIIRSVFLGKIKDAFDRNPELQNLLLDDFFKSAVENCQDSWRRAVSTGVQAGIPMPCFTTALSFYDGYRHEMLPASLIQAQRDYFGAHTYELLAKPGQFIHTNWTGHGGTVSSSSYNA

[16] = growth inhibition of DIPG glioma cells, dose response, cell-based, JHH-DIPG-1, MIPE4.0, CellTiter-Glo, qHTS (AID 1347062; cut-off not given, nearly all actives have AC50 up to about 27 µM;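 on AC50: cells exposed to compound for two days before readout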); conditions: JHH-DIPG-1 viability, CellTiter-Glo ATP luminescence
[17] = growth inhibition of DIPG glioma cells, dose response, cell-based, SU-DIPG-IV, MIPE4.0, CellTiter-Glo, qHTS (AID 1347063; cut-off not given, nearly all actives have AC50 up to about 30 µM;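 further: compound exposure lasted 48 hours before the viability readout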); conditions: SU-DIPG-IV viability, CellTiter-Glo ATP luminescence
[18] = growth inhibition of DIPG glioma cells, dose response, cell-based, SU-DIPG-XVII, MIPE5.0, CellTiter-Glo, qHTS (AID 1347060; cut-off not given, nearly all actives have AC50 up to about 26 µM;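 on AC50: cells exposed to compound for 48 hours before viability readout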); conditions: SU-DIPG-XVII viability, CellTiter-Glo ATP luminescence
[19] = growth inhibition of DIPG glioma cells, dose response, cell-based, SU-DIPG-XIII, MIPE5.0, CellTiter-Glo, qHTS (AID 1347064; cut-off not given, nearly all actives have AC50 up to about 23 µM;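 on AC50: cells exposed to compound for 48 hours before the viability read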); conditions: SU-DIPG-XIII viability, CellTiter-Glo ATP luminescence
[20] = differential killing of epithelial or mesenchymal cells, primary screen, imaging, PC-3E GFP, TEM4-18 mCherry, co-culture (AID 1345086;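 active means compounds killing one labelled cell type while sparing the other, by normalised counts and ratio limits, not self-fluorescent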;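 further: cells exposed to compound for 72 h before imaging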;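 on red/green cell ratio (normalised): normalised mesenchymal count divided by normalised epithelial count so high means epithelial killing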); conditions: imaging cell counts, at 1 µM

CN(Cc1cnc2nc(N)nc(N)c2n1)c1ccc(C(=O)N[C@@H](CCC(=O)O)C(=O)O)cc1
active: viability decrease [2] 87.8% | tube area decrease [3] 57.2% | inhibition of viability [5] 74.5% | viability decrease (inhibition) [6] 78.8% | viability decrease (inhibition) [7] 65.9%
inactive: insulin secretion stimulation [1] -1.8% | GLP1 secretion stimulation [4] 1.1% | outcome [8] | outcome [9] | outcome [10] | outcome [11] | mean signal [12] 204 | remaining activity [13] 114% | outcome [14]

CC(C)NC[C@@H](O)COc1cccc2ccccc12
inactive: insulin secretion stimulation [1] 15.3% | viability decrease [2] 6.9% | tube area decrease [3] 5.1% | GLP1 secretion stimulation [4] 3.3% | inhibition of viability [5] 0.8% | viability decrease (inhibition) [7] 13.7% | inhibition [15] 5.64% | remaining activity [13] 109%
active: viability decrease (inhibition) [6] 54.8%

Cc1onc(-c2ccccc2)c1C(=O)N[C@@H]1C(=O)N2[C@@H]1SC(C)(C)[C@@H]2C(=O)O
inactive: insulin secretion stimulation [1] 6.3% | viability decrease [2] 0.4% | tube area decrease [3] -1.6% | GLP1 secretion stimulation [4] -3.6% | inhibition of viability [5] 5.3% | viability decrease (inhibition) [6] -4.9% | viability decrease (inhibition) [7] -3.8% | inhibition [15] 8.76% | outcome [14] | outcome [16] | outcome [17]

CNC[C@H](O)c1ccc(O)c(O)c1
active: viability decrease (inhibition) [6] 64.8%
inactive: insulin secretion stimulation [1] -2.3% | viability decrease [2] 31.1% | tube area decrease [3] -5.3% | GLP1 secretion stimulation [4] 2.1% | inhibition of viability [5] -7.2% | viability decrease (inhibition) [7] 23.9% | inhibition [15] -1.63% | outcome [18] | outcome [14] | outcome [16] | outcome [17] | outcome [19]

COc1cc2c(Nc3ccc(Br)cc3F)ncnc2cc1OCC1CCN(C)CC1
inactive: insulin secretion stimulation [1] 2.4% | viability decrease [2] -7.7% | tube area decrease [3] -0.5% | GLP1 secretion stimulation [4] 1.5% | inhibition of viability [5] -16% | viability decrease (inhibition) [6] -11.4% | viability decrease (inhibition) [7] -10.1% | outcome [9] | outcome [10] | outcome [11]
active: AC50 [18] 6.61 µM | AC50 [14] 3.72 µM | AC50 [16] 16.6 µM | AC50 [19] 18.6 µM

COC(=O)[C@@H]1[C@H]2C[C@H]3c4[nH]c5ccccc5c4CCN3C[C@@H]2CC[C@@H]1O
inactive: insulin secretion stimulation [1] 1.1% | viability decrease [2] -73.5% | tube area decrease [3] 10.7% | GLP1 secretion stimulation [4] -0.7% | inhibition of viability [5] 13.8% | viability decrease (inhibition) [6] 18.3% | viability decrease (inhibition) [7] -9.4% | inhibition [15] 2.13% | outcome [18] | outcome [14] | outcome [16] | outcome [19]

NC[C@H](O)c1ccc(O)c(O)c1
inactive: insulin secretion stimulation [1] 0.1% | viability decrease [2] 31.8% | tube area decrease [3] -25.8% | GLP1 secretion stimulation [4] 3.6% | inhibition of viability [5] 2.5% | viability decrease (inhibition) [6] 38.8% | viability decrease (inhibition) [7] 8.6% | inhibition [15] 7.95% | outcome [18] | outcome [17]

CC1(C)O[C@H]2CC(=O)OC[C@]23[C@H]2CC[C@@]4(C)[C@H](c5ccoc5)OC(=O)[C@H]5O[C@]54[C@]2(C)C(=O)C[C@@H]13
inactive: insulin secretion stimulation [1] 0.05% | viability decrease [2] 2.7% | tube area decrease [3] 16.3% | GLP1 secretion stimulation [4] 2% | inhibition of viability [5] -6.9% | viability decrease (inhibition) [6] -12.1% | viability decrease (inhibition) [7] -9.6% | inhibition [15] 5.47% | outcome [16] | outcome [17]

C[C@@](Cc1ccc(O)c(O)c1)(NN)C(=O)O
active: viability decrease (inhibition) [6] 88.8%
inactive: insulin secretion stimulation [1] 0.3% | viability decrease [2] 48.3% | tube area decrease [3] -3.9% | GLP1 secretion stimulation [4] -1.3% | inhibition of viability [5] 27.4% | viability decrease (inhibition) [7] 11.7% | inhibition [15] -4.83% | remaining activity [13] 93.6%

CC(=O)N(O)CCCCCNC(=O)CCC(=O)N(O)CCCCCNC(=O)CCC(=O)N(O)CCCCCN
inactive: insulin secretion stimulation [1] 1.8% | GLP1 secretion stimulation [4] -3.6% | viability decrease (inhibition) [6] 21% | viability decrease (inhibition) [7] 31.5% | inhibition [15] -4.7% | red/green cell ratio (normalised) ([20]; actives lie on both sides, counts scaled to control wells, 1 = unselective) 1.51
1.1: normalised cell number ([20]; measured here: epithelial PC-3E GFP cell survival)
active: viability decrease [2] 56.1% | tube area decrease [3] 83% | inhibition of viability [5] 75.7% | AC50 [19] 7.42 µM
1.67: normalised cell number ([20]; measured here: mesenchymal TEM4-18 mCherry cell survival)

CN(C)CC[C@@H](c1ccc(Cl)cc1)c1ccccn1
active: insulin secretion stimulation [1] 81.7%
inactive: viability decrease [2] -5.1% | tube area decrease [3] -4% | GLP1 secretion stimulation [4] 5.7% | inhibition of viability [5] 28.8% | viability decrease (inhibition) [6] 35.9% | viability decrease (inhibition) [7] -3.4% | mean signal [12] 251

CCCCc1ccc2nc(NC(=O)OC)[nH]c2c1
inactive: insulin secretion stimulation [1] -1.7% | GLP1 secretion stimulation [4] -5.4% | viability decrease (inhibition) [6] 33.8% | outcome [8] | outcome [9] | outcome [10] | outcome [11]
active: viability decrease [2] 91.7% | tube area decrease [3] 108% | inhibition of viability [5] 67.5% | viability decrease (inhibition) [7] 50.6% | AC50 [18] 0.186 µM

Cc1nc(N)nc(N)c1-c1ccc(Cl)c(Cl)c1
inactive: insulin secretion stimulation [1] 1.95% | tube area decrease [3] -11.8% | GLP1 secretion stimulation [4] 2.8% | outcome [8] | outcome [9] | outcome [10] | outcome [11]
active: viability decrease [2] 101% | inhibition of viability [5] 95.5% | viability decrease (inhibition) [6] 131% | viability decrease (inhibition) [7] 68.5%

NC(N)=N/N=C/c1c(Cl)cccc1Cl
inactive: insulin secretion stimulation [1] -0.5% | tube area decrease [3] 18.2% | GLP1 secretion stimulation [4] 2.1% | viability decrease (inhibition) [7] 45.4% | inhibition [15] 14% | remaining activity [13] 99.1%
active: viability decrease [2] 60% | inhibition of viability [5] 80.7% | viability decrease (inhibition) [6] 99.6%

CCN1CCN(C(=O)N[C@@H](C(=O)N[C@@H]2C(=O)N3C(C(=O)O)=C(CSc4nnnn4C)CS[C@H]23)c2ccc(O)cc2)C(=O)C1=O
inactive: insulin secretion stimulation [1] 1.3% | viability decrease [2] 6.1% | tube area decrease [3] -32.8% | GLP1 secretion stimulation [4] 5.2% | inhibition of viability [5] -2.2% | viability decrease (inhibition) [6] 8.6% | viability decrease (inhibition) [7] 3.3% | inhibition [15] 16.7% | outcome [19]
active: AC50 [18] 26.3 µM
